High-throughput results from PubChem.
Pf growth 96h – P. falciparum growth inhibition at 96 hour, primary screen for plastid delayed-death inhibitors; P. falciparum luciferase reporter growth, 96 h; Potency, µM (series often up to 28.7 µM), for inactives: at the top dose activity change, negative = inhibition, hits mostly inhibitors; actives 6.9% (n = 320,000); also: potency is read from the fitted curve at half-maximal effect; % is scaled to controls: 0 for no effect and ±100 for the full control effect
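96 h incubation, 37 C, 5% CO2, of luciferase-reporter P. falciparum-infected RBCs (2% hematocrit, 0.05% parasitemia final) with test compounds; endpoint luminescence.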
NS1 inh – inhibitors of influenza NS1 protein function; Potency, µM (series often up to 46.1 µM), inactives show at the highest dose activity, positive = more growth; actives 0.4% (n = 270,000); AID 2326; calls by dose curve; also: potency is read from the fitted curve at half-maximal effect; actives are rising curves; nearly all actives have a fitted effect of over 50% in size
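Recovery from NS1-induced slow growth read by OD600 in budding yeast switched to galactose assay medium (pH 6.0, -URA) at 1:100 dilution. Compound 23 nl per well; the matching strain lacking NS1 serves as control.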
Shiga inhibitor – inhibitors of Shiga toxin in Vero cells. Vero cells, Shiga toxin protein synthesis inhibition reporter. inhibition, % at 38.7 µM. actives 9.2% (n = 290,000). AID 2315; in the data active = inhibition mostly above about 28%, no sharp cut-off; inactive = mostly below about 43%; also: 0% is about no effect
Cycloheximide cs – counter-screen hit for Shiga toxin inhibitors, cycloheximide. max response, %. cell reporter, cycloheximide protein synthesis inhibition counterscreen. AID 2314. actives 12% (n = 300,000); in the data active = max response mostly above about 13%, no sharp cut-off; inactive = mostly below about 14%; also: read at 38.3 µM for the half of the compounds with a filed dose; 0% is about no effect
Pf growth 48h – inhibits P. falciparum growth in the first generation, 48 h. actives 5.9% (n = 310,000). AID 504832. P. falciparum luciferase growth in erythrocytes, 48 h. Potency, µM (doses to about 28.7 µM), without a hit: at the highest dose activity change, negative = inhibition, usual class: inhibitors; also: potency is read from the fitted curve at half-maximal effect; % is scaled to controls: 0 for no effect and ±100 for the full control effect
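Erythrocytes infected with P. falciparum carrying an integrated firefly luciferase reporter (2% hematocrit, 0.1% parasitemia final) were exposed to compounds in RPMI 1640 with 0.5% Albumax at 37 C, 5% CO2. Growth inhibition was scored as reduced luminescence.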
* = called active by the depositor; u = inconclusive; x = not tested or not shown; + = active, no number; [ ] = dose if it differs, or a comment. A selection: hits, their analogues and other compounds. The true share with any hit is near 21%. Unless noted, calls follow the shape of the dose curve; as a rule, active = well fitted inhibition curve with a large enough effect; inconclusive = small, poorly fitted or top-dose-only effect, or another doubt; inactive = no such curve, though single readings can be large or run the other way.

SMILES	Pf growth 96h	NS1 inh	Shiga inhibitor	Cycloheximide cs	Pf growth 48h
O=C(Nc1cccc(NC(=O)c2ccccc2Cl)c1)c1ccco1	7.6%	14.3%	-11.7	-1.0	11.0%
CC(C)c1ccc(/C=C2\CC/C(=C\C=N\N(C)C)C2=O)cc1	u	-2.0%	124.6*	55.3*	x
Cc1cccc(C2=NN(c3ccccc3)[C@H](CO)[C@H]2C)c1	x	x	+	21.6	x
CCN(CC(=O)Nc1c(F)cccc1F)C(=O)C1COc2ccccc2O1 (stereo unspecified)	31.9%	x	x	x	36.3%
COc1ccc(OCc2nc(N)nc(Nc3cccc(C)c3C)n2)cc1	x	-5.5%	-5.9	-1.0	x
O=C(C1CCOCC1)N1CCC(CO)(CCc2ccccc2)CC1	8.9%	-2.1%	-10.9	1.5	15.9%
COc1ccc(C(C(=O)NC2CCCCC2)N(C(=O)c2sc(C)nc2C)c2ccc(C(C)=O)cc2)cc1 (stereo unspecified)	9.28µM*	u	3.1	-3.9	u
Cc1ccc(C(C)NC(=O)Cc2cccs2)cc1C (stereo unspecified)	-8.7%	-1.0%	-20.0	2.8	13.5%
O=C(Cn1cnc2ccccc2c1=O)NCc1ccc2c(c1)OCO2	x	12.9%	-16.1	-4.0	1.6%
O=C(NCCN1C(=O)S/C(=C\c2ccc(F)cc2)C1=O)c1cccc(S(=O)(=O)N2CCOCC2)c1	u	13.1%	+	69.3*	-6.2%
O=[N+]([O-])c1ccc(/C=N/NC(=S)Nc2ccccc2F)o1	32.2%	-15.7%	21.1	34.4*	18.4%
[O-]/[N+](=C\c1ccc(F)cc1)c1ccccc1	x	-16.9%	5.9	18.0*	33.2%
COC(=O)c1cc(C(=O)OC)cc(S(=O)(=O)Nc2ccc(Cl)c(N)c2)c1	u	-5.2%	-20.5	-1.4	29.3%
O=c1[nH]c(C2CCN(S(=O)(=O)c3ccc(S(=O)(=O)NC4CC4)cc3)CC2)nc2c1nnn2Cc1cccc(F)c1	u	27.5%	61.8	-3.3	9.28µM*
Cc1ccc2c(c1)C1CC(C)(O2)N(c2cccc(C(=O)NC3CCN(Cc4ccccc4)CC3)c2)C(=O)N1 (stereo unspecified)	-2.2%	-5.6%	-6.8	-5.5	u
Cc1ccc(N(C(=O)CNC(=O)c2ccco2)C(C(=O)NCC2CCCO2)c2ccccc2)c(C)c1 (stereo unspecified)	15.3%	-8.7%	-0.6	-8.8	-15.0%
N#CC12C(N)=NC3(OCCO3)C1(C#N)C1=C(CCC1)NC2c1ccccc1 (stereo unspecified)	36.6%	-8.9%	25.5	16.8*	29.9%
O=C1COc2ccc(S(=O)(=O)N3CCN(c4ccccc4)CC3)cc2N1	u	8.3%	-6.0	-11.3	-1.4%
O=S(=O)(NCCO)c1cc[c]([Sb])cc1	x	-5.8%	x	x	x
COc1ccc(C(=O)NC2CCN(CC(=O)NC3CCCCC3)CC2)cc1	5.4%	7.1%	-7.2	-2.8	21.8%
CN(C)c1ccc2c(c1)OC(N)=C(C#N)C2c1cccc(F)c1 (stereo unspecified)	u	-115.5%	-5.2	-3.7	13.1µM*
S=c1nc2ccccc2c2nc(-c3ccccc3Cl)[nH]n12	1.65µM*	7.0%	29.3	11.9	1.47µM*
Cc1ccc(C(=O)Nc2cc(Cl)ccc2OC(=O)c2ccc(C)cc2)cc1	0.465µM*	-23.8%	97.8*	35.7*	u
Cc1[nH]c2ccccc2c1C(=O)CSc1ccccc1	34.6%	4.5%	3.6	28.5*	u
O=C(CSC1=NCCS1)Nc1cccc2ccccc12	36.9%	u	-6.5	-0.5	x
SMILES	Pf growth 96h	NS1 inh	Shiga inhibitor	Cycloheximide cs	Pf growth 48h
Cc1ccc2[nH]c(=O)c(CN(Cc3ccco3)C(=O)N3CCOCC3)cc2c1	u	-2.8%	-6.7	0.9	-2.0%
FC(F)(F)c1cccc(NC(=S)NCc2ccccn2)c1	2.3%	-35.0%	-3.1	0.3	-5.9%
CN(C)S(=O)(=O)c1ccc(N2CCCC2)c(C(=O)NNC(=O)c2ccccc2)c1	u	x	x	x	7.38µM*
COc1ccc(CNN2CCCCC2C(=O)Nc2ccc(OC)c(OCC(C)C)c2)cc1OC (stereo unspecified)	14.7µM*	2.4%	-6.3	-0.8	27.7%
O=[N+]([O-])c1cccc(-c2cn3ccccc3n2)c1	17.8%	-0.1%	30.3	-3.1	-13.3%
CN(C(=O)CS(=O)(=O)c1cccc(Cl)c1)c1ccccc1	u	-8.6%	-8.7	-7.9	3.9%
N=c1oc2ccccc2cc1-c1nc2ccccc2c(=O)[nH]1	50.4%	-12.9%	59.8*	14.0	x
O=C(Nc1cccc(NC(=S)NC(=O)c2cccs2)c1)c1ccccc1	37.6%	21.3%	16.7	-1.7	28.0%
CCc1ccccc1NC(=O)c1cccc(NC(=O)/C=C/c2ccco2)c1	4.3%	15.0%	105.1*	68.7*	34.2%
CCOC(=O)Nc1nnc(-c2ccc(OC)cc2)s1	u	-8.0%	38.5	23.8*	x
CCC(Oc1ccccc1)C(=O)Nc1ccccn1 (stereo unspecified)	-2.8%[5.75 µM]	1.9%	22.0	26.5*	30.9%
O=C(CCn1ccnc1)Nc1ccc2ccccc2c1	29.5%	x	20.3	0.7	u
COc1ccc(S(=O)(=O)Nc2ccccc2C(=O)N2CCOCC2)cc1C	0.0%	4.5%	40.8	1.6	5.7%
CC(=O)Nc1ccc(NC(=O)CN(c2ccc([N+](=O)[O-])cc2)S(=O)(=O)c2ccccc2)cc1	2.94µM*	1.2%	5.2	-1.9	22.2%
COc1ccc(C2c3[nH]c4ccccc4c3C[C@H]3C(=O)N(C)CC(=O)N23)cc1OC (stereo partly specified)	u	-0.5%	-5.2	-3.2	u
CCCCC(CCC(=O)O)(C(=O)OCC)c1csc(Nc2ccc(C)cc2)n1 (stereo unspecified)	4.65µM*	2.8%	3.3	8.0	-1.1%
Cc1cc(C(=O)N/N=C/c2cn(C)nc2C)c2ccccc2n1	16.6%	-3.2%	-2.9	-4.0	-0.4%
CNS(=O)(=O)c1cccc(C(=O)OCC(=O)c2ccc(S(=O)(=O)N3CCCCC3)cc2)c1	u	x	x	x	13.1µM*
CCn1c(CNC(=O)c2cccs2)nnc1SCC(=O)Nc1ccc(Cl)cc1	9.28µM*	2.5%	-4.7	1.3	10.4µM*
Cc1cccc(/C=N/NC(=O)Cc2cccs2)c1	82.2%	-3.2%	71.6*	33.1*	38.6%
CC(=O)OCc1c(C(F)(F)F)nn(C)c1Oc1ccccc1	17.2%	8.3%	-3.0	-3.7	0.4%
CCc1cc(C(=O)COc2ccc(F)cc2)c(O)cc1O	-5.5%	-48.2%	40.3*	19.6*	4.7%
COc1ccccc1CC(=O)Nc1cc2oc3ccccc3c2cc1OC	u	-0.1%	20.5	24.9*	u
COc1ccc(-n2c3c(c(=O)[nH]c2=O)C(NS(=O)(=O)c2ccc(Cl)cc2)(C(F)(F)F)C(=O)N3)cc1 (stereo unspecified)	u	3.0%	6.3	0.8	u
Cc1ccc(-c2csc(NC(=O)c3ccc(-c4ccccc4)cc3)n2)o1	u	8.5%	96.0*	48.3*	u
COc1ccc2cc(/C=C/C(=O)c3ccco3)c(Cl)nc2c1	x	-3.9%	91.3	38.4*	u
O=C(OC1CCN(c2ncc(C(F)(F)F)cc2Cl)CC1)c1ccc(Cl)cc1	26.6%	-1.7%	-6.3	-1.4	-10.5%
C=CC1=C(C(=O)O)N2C(=O)[C@@H](NC(=O)/C(=N\OCC(=O)O)c3csc(N)n3)[C@@H]2SC1	-8.4%[12.8 µM]	x	x	x	-12.3%[12.8 µM]
Cn1c2ccccc2c(=O)c2c(=O)n(Cc3ccco3)c(-c3ccc(C(C)(C)C)cc3)nc21	u	3.8%	-1.5	-2.7	u
COc1cccc(C(=O)CN2CCC(NC(=O)NC3CCCCC3)CC2)c1	14.7µM*	-7.3%	1.4	-2.7	1.6%
